# Experimental data: PubChem BioAssay (NCATS)
# Inconclusive results are not listed. Entries that show only a call come without a potency. The source made the active and inactive calls. The call rests on the fitted dose curve; in most records, active means well fitted inhibition curve with a large enough effect; inconclusive means small, poorly fitted or top-dose-only effect; inactive means flat fitted curve, though single readings scatter.
# Biological target: Glutathione peroxidase 1 (Homo sapiens) (UniProt P07203)
# Experiment: Primary qHTS Assay for Inhibitors of Recombinant Selenoprotein Glutathione Peroxidase 1 (GPX1) (AID 1845191)
# Conditions: recombinant GPX1, GR-coupled NADPH fluorescence, 15 min; series mostly up to 48.8 µM
# Summary of the method: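 GR-coupled readout: NADPH consumption tracked by fluorescence, ex 340/em 450 nm, at t=0 and after 15 min at RT. Final mix 10 nM GPX1, 1 mM GSH, 0.5 mM CHP, 0.5 mM NADPH, 100 nM GR, 0.01% BSA, following 30 min enzyme–compound preincubation.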
# Further: nearly all actives have a fitted effect of over 65% in size.
# Sequence of Glutathione peroxidase 1 (Homo sapiens) (P07203 whole entry, looked up): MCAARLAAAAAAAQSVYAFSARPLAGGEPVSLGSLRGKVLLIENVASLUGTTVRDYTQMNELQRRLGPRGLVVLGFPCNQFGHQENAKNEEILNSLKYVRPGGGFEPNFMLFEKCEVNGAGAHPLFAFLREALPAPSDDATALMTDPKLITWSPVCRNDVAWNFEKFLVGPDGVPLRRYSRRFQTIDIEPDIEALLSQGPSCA
row,SMILES,Potency
1,CCCCOC(=O)NS(=O)(=O)c1sc(CC(C)C)cc1-c1ccc(Cn2c(CC)nc3c(C)cc(C)nc32)cc1,inactive
2,S=C(S)N1CCCC1,inactive
3,O=c1ccn([C@@H]2O[C@H](COP(=O)(O)OP(=O)(O)O)[C@@H](O)[C@H]2O)c(=O)[nH]1,inactive
4,NC(N)=NC(N)=Nc1cccc(Cl)c1,inactive
5,CCCCCC[C@@H]([C@@H](C)O)n1cnc2c(N)ncnc21,inactive
6,CC(C)NC[C@H](O)COc1ccc(CC(N)=O)cc1,inactive
7,COc1cc(/C=C(\C#N)C(=O)Nc2nnc(C(F)(F)F)s2)ccc1OCc1ccc(C(F)(F)F)cc1C(F)(F)F,inactive
8,C#CCn1c(=O)c2c(ncn2C)n(C)c1=O,inactive
9,c1ccc2c(c1)CCC[C@H]2Nc1nc2ccccc2[nH]1,inactive
10,COc1ccccc1N1CCN(CCCCNC(=O)c2ccc3ccccc3c2)CC1,inactive
11,COCc1nc2c([nH]1)c(=O)n(C)c(=O)n2CC(C)C,inactive
12,Oc1ccc(/C=C/c2ccc(/C=C/c3ccc(O)cc3)c(Br)c2)cc1,inactive
13,CC(C)C[C@H](NC(=O)[C@H](O)[C@H](N)Cc1ccccc1)C(=O)O,inactive
14,CCN1C(=O)C=CC1=O,inactive
15,NC(=O)c1ccccc1,inactive
16,COc1ccc(CCn2nnnc2C2(c3ccc(C)cc3)CC2)cc1,inactive
17,Oc1cc(O)c2c(c1)O[C@H](c1ccc(O)c(O)c1)[C@@H](O)C2,inactive
18,COc1ccc2c(c1)c(CC(=O)O)c(C)n2C(=O)c1ccccc1,inactive

# Biological target: Phospholipid hydroperoxide glutathione peroxidase GPX4 (Homo sapiens) (UniProt P36969)
# Experiment: Primary qHTS Assay for Inhibitors of Recombinant Selenoprotein Glutathione Peroxidase 4 (GPX4) (AID 1845192)
# Conditions: recombinant GPX4, GR-coupled NADPH fluorescence, 15 min; series mostly up to 50 µM
# Summary of the method: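 Steps: GPX4 plus compound, 30 min RT; add GR/GSH/NADPH master mix; start with cumene hydroperoxide; read 340/450 nm fluorescence at 0 and 15 min. Finals were 200 nM GPX4, 1 mM GSH, 0.5 mM CHP, 0.5 mM NADPH, 100 nM GR.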
# Sequence of Phospholipid hydroperoxide glutathione peroxidase GPX4 (Homo sapiens) (P36969 whole entry, looked up): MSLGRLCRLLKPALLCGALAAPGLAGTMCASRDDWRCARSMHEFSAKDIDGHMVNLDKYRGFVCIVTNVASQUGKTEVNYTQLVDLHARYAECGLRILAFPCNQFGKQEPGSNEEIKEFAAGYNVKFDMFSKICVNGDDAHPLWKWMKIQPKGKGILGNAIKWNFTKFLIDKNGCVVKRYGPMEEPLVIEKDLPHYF
row,SMILES,Potency
1,O=C(O)/C=C/c1ccc(O)c(O)c1,inactive
2,C=C1C[C@@]23CC[C@H]4[C@@](C)(CCC[C@@]4(C)C(=O)OC4OC(CO)C(O)C(O)C4O)[C@@H]2CC[C@]1(OC1OC(CO)C(O)C(O)C1OC1OC(CO)C(O)C(O)C1O)C3 (stereo partly drawn),inactive
3,CCN1C(=O)C=CC1=O,inactive
4,NC(=O)c1ccccc1,inactive
5,Oc1cc(O)c2c(c1)O[C@H](c1ccc(O)c(O)c1)[C@@H](O)C2,inactive
